High-throughput results: PubChem BioAssay, several laboratories
PTK2B oligo ant = antagonists of human Pyk2 oligomerization | z-score (the deposit names both 25 µM and 10 µM) | actives 0.83% (n = 99,000) | Q293 cells, Pyk2 FERM NanoBiT luminescence; hits give low values;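 active = Z-score of -3 or lower, scaled per plate to the spread of control and sample wells; inactive = z-score above -3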;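 also: negative z-score means lost luminescence so less FERM oligomerization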
CYP2C9 inh = blocks human cytochrome P450 2C9 | P11712 | CYP2C9 Supersomes, luciferin-H conversion, luminescence | inhibition, % at 5 µM | actives 20% (n = 96,000);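 active = blocking of liver enzyme CYP2C9 beyond about 50% at 5 µM, limit read from the data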
CYP2C9 activ = increases human cytochrome P450 2C9 activity; P11712; recombinant CYP2C9, luciferin-H conversion, luminescence; hits give high values; factor 1 = untreated enzyme, 0 = blocked; activation factor at 5 µM; actives 1.4% (n = 96,000); AID 1024;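 active = activation factor of 2 or more for CYP2C9 at a 5 µM dose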;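 also: 0 = sulfaphenazole-blocked wells and 1 = vehicle-only wells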
Cav3 T inh = blocks human Cav3.2 T-type calcium channel; actives 4% (n = 100,000); B-score at 10 µM; Cav3.2-expressing cells, Fluo-4 calcium fluorescence FDSS; hits give low values; AID 449739;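 active = single-dose well whose peak fluorescence ratio is a statistical outlier from its plate by either plate-standardised score or position-corrected B-score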
CYP2C19 act = cytochrome P450 2C19 (human) activation. recombinant CYP2C19, luciferin-H EGE luminescence; hits give high values; 0 = fully inhibited enzyme, 1 = untreated enzyme. activation factor at 5 µM. 96,000 tested, under 10 active. AID 1025;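 active = activation factor of at least 2 at 5 µM in the primary screen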;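 also: 0 = wells with 2.5 mM tranylcypromine and 1 = vehicle-only wells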
Target sequence (P33261 whole entry, looked up): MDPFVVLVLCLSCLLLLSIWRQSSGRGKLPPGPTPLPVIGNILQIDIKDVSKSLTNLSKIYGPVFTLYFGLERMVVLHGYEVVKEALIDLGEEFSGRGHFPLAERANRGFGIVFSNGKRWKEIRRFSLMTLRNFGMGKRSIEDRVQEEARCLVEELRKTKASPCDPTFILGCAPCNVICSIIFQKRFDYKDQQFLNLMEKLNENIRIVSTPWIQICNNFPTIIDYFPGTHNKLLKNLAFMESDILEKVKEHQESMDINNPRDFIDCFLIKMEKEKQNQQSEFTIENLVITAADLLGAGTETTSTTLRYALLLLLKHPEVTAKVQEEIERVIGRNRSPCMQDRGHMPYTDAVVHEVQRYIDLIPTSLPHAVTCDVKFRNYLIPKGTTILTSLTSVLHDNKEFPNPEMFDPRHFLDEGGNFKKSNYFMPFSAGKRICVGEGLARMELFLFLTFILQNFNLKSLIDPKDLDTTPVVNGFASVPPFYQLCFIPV
CYP2C19 inh = inhibitors of human CYP2C19 | actives 21% (n = 96,000) | inhibition, % at 5 µM | P33261 | CYP2C19 Supersomes, luciferin-H EGE luminescence, 30 min;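 active = CYP2C19 inhibition above a set limit at 5 µM in the primary screen, cut at about 50% in these data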;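 also: plate controls were negative control wells for no effect and 2.5 mM tranylcypromine positive control for full effect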
An asterisk follows results filed as active. Rows were chosen to be rich in hits. Some 27% of all compounds tested hit in one or more screens of this group.

What do the screens show for `CN(C)C(Cc1ccccc1)C(=O)c1ccc(-c2ccccc2)cc1` (stereo not drawn)?
PTK2B oligo ant: -1.31; CYP2C9 inh: 74.5*; CYP2C9 activ: 0.3; Cav3 T inh: -1.37; CYP2C19 act: 0.5; CYP2C19 inh: 49.6

What do the screens show for `Cc1ccc(-n2c(O)c(C=Nc3ccc(S(=O)(=O)N(C)C)cc3)c(=O)[nH]c2=O)cc1`?
PTK2B oligo ant: 0.16; CYP2C9 inh: -1.6; CYP2C9 activ: 1; Cav3 T inh: 1.1; CYP2C19 act: 1.1; CYP2C19 inh: -8.7

How did Nc1c(C(=O)NCCN2CCOCC2)c2nc3ccccc3nc2n1Cc1ccco1 do in these assays?
PTK2B oligo ant: -0.4; CYP2C9 inh: 27.1; CYP2C9 activ: 0.7; Cav3 T inh: -1.74; CYP2C19 act: 0.8; CYP2C19 inh: 17.2

What do the screens show for `Nc1c(C(=O)NCCc2ccccc2)c2nc3ccccc3nc2n1CCN1CCOCC1`?
PTK2B oligo ant: 1.91; CYP2C9 inh: 97.1*; CYP2C9 activ: 0; Cav3 T inh: -0.373; CYP2C19 act: 0.3; CYP2C19 inh: 67.2*

Results for CN(CC1COc2ccccc2O1)c1nc(-c2cccnc2)nc2ccccc12 (stereo not drawn) ?
PTK2B oligo ant: -1.89; Cav3 T inh: -2.05

How did CCCCn1c(N)c(C(=O)NCCN2CCOCC2)c2nc3ccccc3nc21 do in these assays?
PTK2B oligo ant: -1.81; CYP2C9 inh: 13.5; CYP2C9 activ: 0.9; Cav3 T inh: -0.324; CYP2C19 act: 1; CYP2C19 inh: -4.8

What do the screens show for `C/C(=C/C=C/[C@@H](C)C(=O)O)[C@H]1CN[C@H](C(=O)O)[C@H]1CC(=O)O`?
Cav3 T inh: -0.0814

How did O=C(N/N=C1/CN2CCC1CC2)c1cc2ccccc2cc1O do in these assays?
PTK2B oligo ant: -0.54; CYP2C9 inh: -3.5; CYP2C9 activ: 1; Cav3 T inh: -0.0212; CYP2C19 act: 1.1; CYP2C19 inh: -10.3

Results for COC[C@]12CN(C)C3C4[C@H](OC)[C@H]1C3([C@@H](OC)C[C@H]2O)[C@@H]1C[C@@]2(O)[C@H](OC(=O)c3ccccc3)[C@@H]1[C@]4(OC(C)=O)[C@@H](O)[C@@H]2OC ?
Cav3 T inh: -0.264

How did COc1ccc(CCNC(=O)c2c(N)n(CCN3CCOCC3)c3nc4ccccc4nc23)cc1 do in these assays?
PTK2B oligo ant: 0.6; CYP2C9 inh: 50.3*; CYP2C9 activ: 0.5; Cav3 T inh: 0.668; CYP2C19 act: 0.9; CYP2C19 inh: 10.4

Results for O=C(C1CCC(=O)N1C1CCCCC1)N1CCC2(CC1)OCCO2 (stereo not drawn) ?
PTK2B oligo ant: 1.94; CYP2C9 inh: 9.2; CYP2C9 activ: 0.9; CYP2C19 act: 1; CYP2C19 inh: 2.7

Results for CCC(=NCc1ccco1)c1c(O)n(-c2ccc(C)cc2)c(=O)[nH]c1=O ?
PTK2B oligo ant: 0.15; CYP2C9 inh: 17.7; CYP2C9 activ: 0.8; Cav3 T inh: 0.943; CYP2C19 act: 0.8; CYP2C19 inh: 24.2

What do the screens show for `CN1CCc2c(c(N3CCCCC3)nc3n[nH]c(N)c23)C1`?
PTK2B oligo ant: -0.87; CYP2C9 inh: -25.6; CYP2C9 activ: 1.3; Cav3 T inh: 0.0101; CYP2C19 act: 1.2; CYP2C19 inh: -20.0

How did CCCCn1c(O)c(C(C)=NCCCn2ccnc2)c(=O)[nH]c1=O do in these assays?
PTK2B oligo ant: 0.38; CYP2C9 inh: 90.2*; CYP2C9 activ: 0.1; Cav3 T inh: 1.06; CYP2C19 act: 0.7; CYP2C19 inh: 32.7

How did COC(=O)C1=C(N)Oc2c(c(=O)oc3ccccc23)[C@]12C(=O)N(C)c1ccccc12 do in these assays?
PTK2B oligo ant: -0.3; CYP2C9 inh: 68.5*; CYP2C9 activ: 0.3; Cav3 T inh: 2.01; CYP2C19 act: 0.3; CYP2C19 inh: 67.8*

Results for CCC(=NCc1ccco1)c1c(O)n(-c2ccccc2)c(=O)[nH]c1=O ?
PTK2B oligo ant: -0.64; CYP2C9 inh: 8.4; CYP2C9 activ: 0.9; Cav3 T inh: 0.469; CYP2C19 act: 0.5; CYP2C19 inh: 54.0*

How did COc1ccc(-n2c(O)c(C(C)=NC3CC3)c(=O)[nH]c2=O)cc1 do in these assays?
PTK2B oligo ant: -0.29; CYP2C9 inh: -15.9; CYP2C9 activ: 1.2; Cav3 T inh: -0.133; CYP2C19 act: 0.7; CYP2C19 inh: 30.7
